Data taken from PubChem BioAssay (Tox21).
Records with an inconclusive call do not appear. Active and inactive are the calls of the source. Calls follow the shape of the dose curve; as a rule, active = well fitted curve in the direction sought with a large enough effect in the repeat runs; inconclusive = weak or mixed curves; inactive = no such curve, though single readings can be large; an effect the other way counts as inactive or inconclusive. Positions of bridges follow the written chain, without caps; N, C: chain ends. Non-standard residues stand in square brackets, D forms with d. Residues, ends and D or L forms follow the SMILES beside them. *: point of attachment. X1 = CC[C@@H](C)[C@@H](N)C1=N[C@H](C(=O)*)CS1; d(aIle) = CC[C@H](C)[C@@H](N)C(=O)O; dOrn = NCCC[C@@H](N)C(=O)O

Assays:
[1] = biological target: Nuclear receptor subfamily 1 group I member 2 (Rattus norvegicus) (UniProt Q9R1A7); test: Rat pregnane X receptor (rPXR) activation by small molecules, qHTS assay (AID 1346983); conditions: rPXR luciferase reporter cells, One-Glo luminescence, 24 h; max activation: active compounds read high; also: nearly all actives have a fitted effect of over 20% in size
Sequence of Nuclear receptor subfamily 1 group I member 2 (Rattus norvegicus) (Q9R1A7 whole entry, looked up): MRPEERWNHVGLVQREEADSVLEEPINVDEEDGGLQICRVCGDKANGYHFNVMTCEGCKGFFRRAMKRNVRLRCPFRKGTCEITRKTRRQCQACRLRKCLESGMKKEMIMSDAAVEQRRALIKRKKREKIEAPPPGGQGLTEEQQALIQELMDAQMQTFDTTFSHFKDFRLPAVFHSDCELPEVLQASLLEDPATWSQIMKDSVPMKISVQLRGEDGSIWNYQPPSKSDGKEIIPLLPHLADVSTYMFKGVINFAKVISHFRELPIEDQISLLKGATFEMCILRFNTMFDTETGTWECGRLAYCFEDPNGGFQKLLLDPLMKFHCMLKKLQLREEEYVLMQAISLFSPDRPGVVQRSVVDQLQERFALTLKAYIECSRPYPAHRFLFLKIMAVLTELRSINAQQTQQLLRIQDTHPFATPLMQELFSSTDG
How it was run: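 Luminescent readout (One-Glo luciferase, 30 min room temperature) followed 24 hr compound treatment at 37 C of rPXR cells plated 2,000 per well and preincubated 5hr; qHTS format with compounds delivered in DMSO.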

[2] = biological target: Nuclear receptor subfamily 1 group I member 2 (Homo sapiens) (UniProt O75469); test: CYP3A4 induction through human pregnane X receptor (PXR) by small molecules, qHTS assay (AID 1346984); conditions: DPX-2 HepG2 PXR, CYP3A4-luciferin luminescence, 24 h; series mostly up to 46.1 µM; also: nearly all actives have a fitted effect of over 40% in size
How it was run: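 Quantitative HTS in DPX-2 cells, i.e. HepG2 transfected with PXR response element and CYP3A4-promoter luciferase. Compounds in DMSO incubated 24hr at 37C; then P450-Glo CYP3A4 substrate, 3uM final, 3hr; One-Glo luminescence.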

[3] = biological target: Nuclear receptor subfamily 1 group I member 2 (Homo sapiens) (UniProt O75469); test: Human pregnane X receptor (PXR) activation by small molecules, qHTS assay (AID 1346985); conditions: DPX-2 HepG2 CYP3A4-luciferase, 24 h; series mostly up to 38.3 µM; also: nearly all actives have a fitted effect of over 40% in size
How it was run: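 DPX-2 cells (HepG2 co-transfected with a PXR response element and a CYP3A4-promoter luciferase construct) were seeded at 2,000 per well, rested 5 hr at 37C, then exposed to DMSO-dissolved compounds for 24 hr. Activation was read as luciferase luminescence.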
% is scaled to controls: 0 for no effect and ±100 for the full control effect.

CC/C=C\C/C=C\C/C=C\C/C=C\C/C=C\CCCC(=O)O
inactive: max activation [1] -0.855% | Potency [2] | Potency [3]

CC[C@@H](C)[C@@H](N)C1=N[C@H](C(=O)N[C@@H](CC(C)C)C(=O)N[C@@H](CCC(=O)O)C(=O)N[C@@H](C(=O)N[C@@H]2CCCCNC(=O)[C@@H](CC(N)=O)NC(=O)[C@@H](CC(=O)O)NC(=O)[C@@H](Cc3cnc[nH]3)NC(=O)[C@@H](Cc3ccccc3)NC(=O)[C@@H]([C@H](C)CC)NC(=O)[C@@H](CCCN)NC2=O)[C@@H](C)CC)CS1 (X1-LE[d(aIle)][dK][dOrn][dI][dF][dH][dD][dN]; lactam 4-C)
inactive: max activation [1] -0.877% | Potency [2] | Potency [3]

CCC(O)c1ccccc1 (stereo unspecified)
inactive: max activation [1] -2.74% | Potency [2] | Potency [3]

CC1(C)S[C@@H]2[C@H](N3C(=O)C(c4ccccc4)NC3(C)C)C(=O)N2[C@H]1C(=O)O (stereo partly specified)
inactive: max activation [1] -2.27% | Potency [2] | Potency [3]

CC(C)(O/N=C(\C(=O)N[C@@H]1C(=O)N2C(C(=O)[O-])=C(C[n+]3ccccc3)CS[C@H]12)c1csc(N)n1)C(=O)O
inactive: max activation [1] 0.831% | Potency [2] | Potency [3]

NCCO/C=C/[C@H](N)C(=O)O
inactive: max activation [1] -1.97% | Potency [2] | Potency [3]

CC(=O)OCC1=C(C(=O)O)N2C(=O)[C@@H](NC(=O)Cc3ccccc3)[C@H]2SC1
inactive: max activation [1] -4.93% | Potency [2] | Potency [3]

C[C@]12O[C@H](C[C@]1(O)CO)n1c3ccccc3c3c4c(c5c6ccccc6n2c5c31)CNC4=O
inactive: max activation [1] -24.6% | Potency [2] | Potency [3]

N=C(N)n1cccn1
inactive: max activation [1] -4.29% | Potency [2] | Potency [3]

CC(C)(Oc1ccc(C2CCCc3ccccc32)cc1)C(=O)O (stereo unspecified)
inactive: max activation [1] -3.77% | Potency [2] | Potency [3]

CSCCC(N)C(=O)O (stereo unspecified)
inactive: max activation [1] -0.631% | Potency [2] | Potency [3]

C[Se]CC[C@H](N)C(=O)O
inactive: max activation [1] -6.85% | Potency [2] | Potency [3]
